Experimental findings from the OligoGym collection are described below.
Also: reference of the scale not given here.

For one assay, the target named is SSU72. As to the kind of experiment: pooled miR-30 sensor sort-seq; sequence = guide strand. As to conditions: shRNA.
In turn, TTGTACATCTGGTCATATGTGG returned a sensor-assay potency score (higher = more potent) of 0.225.
On the same count and under the same terms, under TTTGAAATCATAAACATTGGGC stands 0.0382; under ATGAACAACAGGAAGCTCCAGA, -0.247; under ATAAACATTGGGCTTGTCGGGA, -0.564.
Still for that read-out and setting: under AACTTTGTAATCAATATCCTGC stands 0.0512.
Still for that read-out and setting: the result for AAGAAGATCATTGTACATCTGG reads 0.705; that for TTCTGGAATCTTTCTGGCCGGG, -0.713; that for TAGAGTTCTTTGTCTTTCCTAA, -0.0441.
In the case of TAAACATTGGGCTTGTCGGGAG, the sensor-assay potency score (higher = more potent) was -0.587.
Same read-out and setting: under TCGTTCTCCATGTCTTCCGTGT stands -0.416; under TCATACACTCTCTCTTCGCAAG, -1.24; under TTTCCTAAGAAGATCATTGTAC, 0.179.

The target in a further assay is SSX3. Described as above. As to conditions: shRNA.
The sequence TTTTGTATCTTCTCTGGTATTT gave a sensor-assay potency score (higher = more potent) of -0.981.
The same measure, in the same setting: the result for TTTGTATCTTCTCTGGTATTTG reads -1.22; that for TTTCTCCGAGACTTTCATCTTT, -0.136; that for TAACAGAATGACACACTTCAAG, -1.11.
With CATCTGAGGACGTTGAACCTGA, the sensor-assay potency score (higher = more potent) was -0.724.
Same read-out and setting: the result for TTGAACCTGATTCCCACGGTTA reads -0.528.
